# High-throughput results from PubChem BioAssay.
# DAX1 inh-1: DAX1 (NR0B1) inhibitors, primary screen, cell-based, HEK293, Gal4-DAX1, luciferase luminescence; 0.99% of 340,000 active; inhibition, % at 6.75 µM; Nuclear receptor subfamily 0 group B member 1 (Homo sapiens), P51843; HEK293 Gal4-DAX1 luciferase reporter;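 active = inhibition above the mean over all tested compounds plus 3 SD, cut at about 4.2% in these data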;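 also: 0% = DAX1-transfected cells with DMSO and 100% = empty-vector control cells with DMSO; inhibition shows as a rise in luminescence from relieved DAX1 repression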
# Target sequence (P51843 207-470 limits assumed): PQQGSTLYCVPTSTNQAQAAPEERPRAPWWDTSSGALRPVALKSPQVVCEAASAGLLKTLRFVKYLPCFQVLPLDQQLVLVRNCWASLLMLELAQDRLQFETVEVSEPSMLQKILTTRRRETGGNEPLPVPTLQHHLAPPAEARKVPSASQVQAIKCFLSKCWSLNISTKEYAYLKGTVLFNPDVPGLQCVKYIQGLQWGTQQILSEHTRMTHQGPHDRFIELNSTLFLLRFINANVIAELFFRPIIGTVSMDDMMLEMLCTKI
# DAX1 inh-2: DAX1 (NR0B1) inhibitors on StAR promoter, primary screen, cell-based, luminescence, SF-1 (NR5A1), full-length DAX-1; HEK293T StAR-luciferase reporter, SF-1/DAX-1 repression relief; 1.1% of 370,000 active; inhibition, % at 6.8 µM;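 active = inhibition above the mean over all tested compounds plus 3 SD, cut at about 3.6% in these data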;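 also: 0% = DAX-1 cells with DMSO and 100% = cells lacking DAX-1 with DMSO; higher inhibition means more luminescence from relief of DAX-1 repression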
# hgDAF-12 ag: H. glycines DAF-12 receptor agonists, primary screen, cell-based, luminescence, HEK293, GAL4 fusion, UAS-luciferase; Nuclear hormone receptor DAF-12 (Heterodera glycines), GAL4 fusion; HEK293 GAL4-hgDAF12 UAS-luciferase reporter, agonist luminescence; normalized to butyrate control; activation, % at 6.8 µM; 1.8% of 370,000 active; AID 687014, 2013;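 active = activation above a cutoff set at the mean of all screened compounds plus 3 SD, cut at about 10% in these data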;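 also: 0% = DMSO wells and 100% = sodium butyrate wells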
# hcDAF-12 act: H. contortus DAF-12 nuclear receptor activators, primary screen, cell-based, luminescence, HEK293, lit1-tk-luc reporter. 1.4% of 370,000 active. HEK293 hcDAF-12 lit1-tk-luc reporter; 0% DMSO, 100% Δ7-dafachronic acid. activation, % at 6.8 µM;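 active = activation above the mean of all tested compounds plus 3 SD, cut at about 5.5% in these data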;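 also: 100% = response to 3 µM Δ7-dafachronic acid high control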
# ssDAF-12 act: S. stercoralis DAF-12 nuclear receptor activators, primary screen, cell-based, luminescence, HEK293, GRIP1 co-expression, lit1-tk-luc; Nuclear hormone receptor DAF-12 (Strongyloides stercoralis); activation, % at 6.8 µM; HEK293 ssDAF-12/GRIP1 lit1-tk-luc reporter; % of 3 µM dafachronic acid response; 1% of 370,000 active; AID 652126, 2013;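 active = activation above the mean over all tested compounds plus 3 SD, cut at about 0.9% in these data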;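 also: 0% = DMSO-only wells and 100% = 3 µM delta7-dafachronic acid wells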
# An asterisk follows results filed as active; . = not tested or not shown. A selection: hits, their analogues and other compounds. The true share with any hit is near 4.1%.
SMILES,DAX1 inh-1,DAX1 inh-2,hgDAF-12 ag,hcDAF-12 act,ssDAF-12 act
c1ccc(-c2noc(C34CC5CC(CC(C5)C3)C4)n2)nc1,2,1,7,6.3*,0.9*
Cc1cccc(NC(=O)C(=O)NCc2ccccn2)c1,4.3*,2,10,0,-1
O=c1c(O[C@H]2O[C@@H](CO)[C@H](O)[C@@H](O)[C@@H]2O)c(-c2ccc(O)cc2)oc2cc(O)cc(O)c12,2,0,4,-2,-1
CN=CC1=C(O)C(C(=O)OC)C(C)(C)CC1=O (stereo not given),4.3*,0,1,-1,-1
O=C(Nc1cccc(-c2ccc(N3CCOCC3)nn2)c1)c1ccc([N+](=O)[O-])cc1,1,2,9,3,0
Cc1cc(C)cc(OC[C@@H](O)CN2CCC(C(O)(c3ccccc3)c3ccccc3)CC2)c1,.,0,3,5,0
O=C(NCCc1ccccc1)c1cnc2ccccc2n1,1,1,13*,5,0
O=C(OCC(=O)c1c[nH]c2ccccc12)c1cccc([N+](=O)[O-])c1,0,0,6,3,1.8*
C=CCn1cccc(C(=O)Nc2ccc(N(C)C)cc2)c1=O,1,1,11*,-1,0
CCOC(=O)Nc1ccc2nc(N3CCCCCC3)sc2c1,0,0,11*,1,0
Cc1nc2ccc(NC(=O)Cc3cccc(F)c3)cc2s1,0,1,0,0,-1
CCNC(=O)O/N=C(\C)c1sc(-c2ccc(Cl)cc2)nc1C,2,2,11*,5,0
CCCCCCC/C=C(\C)[C@@H](O)[C@@H](C)C(=O)N1CCC[C@@H]1C(=O)O[C@H](C(=O)O[C@@H](C)C(=O)O)[C@@H](C)CC,.,.,0,0,-1
O=C(NCc1ccccc1)[C@@H]1CCCN1C(=O)[C@H]1CCCN1C(=O)c1c(F)cccc1F,.,-1,0,1,-1
CCN1CCCCC(NC(=O)c2ccc(F)c(F)c2)C1=O (stereo not given),.,0,2,1,-1
COCCN1Cc2cc(C(=O)OC)c3c(c2C1=O)c1ccccc1n3S(=O)(=O)c1ccc(C)cc1,.,0,0,4,0
COc1ccc(S(=O)(=O)Nc2c(C(=O)O)[nH]c3ccccc23)cc1,0,0,2,5,0
CN(CCc1ccccn1)c1ccccc1,1,0,12*,6.2*,0
CCN(CC)C(=S)SCC(=O)c1ccc(F)cc1,2,2,9,3,1.1*
C=CCOc1cccc(/C=N/NC(=O)CN(c2cc(Cl)ccc2OC)S(=O)(=O)c2ccc(C)c([N+](=O)[O-])c2)c1,1,0,0,1,1.0*
COC(=O)C(C(=O)OC)C1OC23CN(S(=O)(=O)c4ccc(C)cc4)C=CC2(C)C3c2ccccc21 (stereo not given),.,-2,4,-4,-1
CC1=CC(C)(C)n2c(O)c(N=NC(N)=S)c3cccc1c32,1,-1,-4,-2,-2
Cc1ccc(-c2cc(C(=O)NN=C/C=C/c3ccco3)[nH]n2)cc1C,.,1,6,0,-1
COc1ccc(S[C@]2(C(=O)N(C)C)CC(=O)N[C@@H]2c2ccc(OC)cc2)cc1,.,0,1,-1,-1
Cc1ccc2nc(SCC(=O)Nc3ccc4[nH]c(=O)[nH]c4c3)[nH]c2c1,0,3,2,3,1.0*
SMILES,DAX1 inh-1,DAX1 inh-2,hgDAF-12 ag,hcDAF-12 act,ssDAF-12 act
Cc1[nH]c2ccccc2c1Cc1n[nH]c(=S)o1,4.7*,0,6,2,0
Cc1cc(C(=O)N(C)CC2CCCN(CCc3ccc(F)cc3)C2)c(C)o1 (stereo not given),1,-1,0,-2,-1
Cc1cccc(OCCNC(=O)c2cncc(Br)c2)c1,1,0,2,0,3.3*
Cc1ccc(N(CCC#N)C(=O)CSc2nc3ccccc3c(=O)[nH]2)cc1,0,3.7*,2,-1,-1
Cc1ccc(Cl)cc1NC(=O)COC(=O)Cn1cnc2c1c(=O)n(C)c(=O)n2C,-1,0,-1,5,-2
COC(=O)[C@]1(CC(C)C)NC=C(C(=O)c2ccccc2)[C@@H]1c1cccs1,.,0,1,-1,-1
CC(C)(C)NC(=O)NC(=O)COc1ccccc1C#N,5.1*,3,9,2,0
COc1cc(OC)c2c(=O)c3c(C(=O)O)c(O)ccc3oc2c1,.,-3,-6,-1,-1
O=C(O)c1ccc(NC(=S)NC(=O)c2ccc3ccccc3c2)cc1,0,2,3,1,-1
O=C(O)CSc1nnc(Cc2cccc3ccccc23)n1-c1cc(C(F)(F)F)cc(C(F)(F)F)c1,5.7*,0,-1,2,-1
Cc1nc2ccc(NC(=O)c3cc(Cl)ccc3F)cc2c(=O)[nH]1,.,1,9,-2,-1
COc1cc(/C=N/NS(=O)(=O)c2ccc(C)cc2)ccc1OCc1ccc(C(=O)O)cc1,-6,3,13*,3,0
CN1C[C@]2(C=C3CCCCC3n3c(=O)n(-c4ccccc4)c(=O)n32)N(C(=O)OCc2ccccc2)C1=NC(=O)c1ccccc1 (stereo not given in full),.,-2,-1,-2,-1
COc1ccc(S(=O)(=O)N2CCN(C(=O)c3ccc(=O)[nH]n3)CC2)cc1OC,7.5*,0,1,0,0
O=C(CSc1ccc(Br)cc1)NC1CCCCCC1,0,0,3,0,1.9*
O=C(Nc1ccc(F)cc1)N[C@@H]1C[C@@H]2O[C@H](CO)CC[C@@H]2O[C@@H]1CCc1ccc(C2=CCCC2)cc1,.,-1,0,0,-2
C=CCn1c(SCC(=O)c2ccc(-c3ccccc3)cc2)nnc1-c1ccc(OC)cc1,.,-2,-2,-3,-2
CCC[C@H]1[C@@H](OC(=O)NCc2ccc(OC)c(OC)c2)CC[C@@]23CCCN2C(=O)CCC[C@@H]13,.,.,1,0,-2
CC[C@@H]1CCCCc2ccccc2[C@H](C(=O)C[C@@H](O)CC(C)=O)OC1=O,0,0,3,-2,-1
O=C(/C=C/c1ccc2c(c1)OCCO2)c1ccccc1,.,1,11*,4,-1
CCN(CCc1ccccc1)c1ccc2c(c1)C1CC2CCN1C(=O)OCc1ccccc1 (stereo not given),-1,1,1,0,1.6*
COc1cc(/C=N/NC(=O)Nc2ccccc2)ccc1OC(C)=O,1,1,12*,3,0
COc1ccc(-c2cc(C(=O)NN=Cc3cccn3C)[nH]n2)cc1,.,0,8,-1,-2
CCCC12CN3CCN(CC(C3)/C1=N\NC(=O)c1ccccc1N)C2,2,2,6,2,0
CC(C)C[C@@H](CO)N1Cc2nnn(Cc3ccccc3)c2-c2ccccc2S1(=O)=O,.,-1,0,-1,-2
